In PubChem BioAssay (NCI):
The panel holds about 83,000 compounds, 20% with a hit somewhere; the sample as a whole holds those more often.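 Values shown are percent growth following 48 h exposure of cells in 96-well plates to a single concentration of compound; below 10 was considered active.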 A number with no mark means an inactive call. Calls of active or inactive are those of the source.

Test system: HOP-92 NSCLC
Assay: NCI-60 one-dose screen, 48 h (100 = growth as untreated, 0 = no growth, -100 = all killed)
Settings: 10 µM unless noted

Compound	growth
Cc1ccc2nc(NC(=O)CSc3nc(-c4ccccc4)c(C#N)c4nnnn34)sc2c1	106%
N=C(N)c1ccc(-c2ccc(-c3cc(Cl)cc(Cl)c3)s2)nc1	87.8%
COc1ccc(Oc2nc(Nc3ccc(N4CCOCC4)cc3)ncc2NC(=O)Nc2cc(OC)cc(OC)c2)cc1	-11.5% (active)
CCCCNc1cc(-c2cn[nH]c2-c2cc(C)cc(OC)c2)nc(-c2cccnc2)n1	68.2%

Test system: NCI-H522 lung
Assay: as above
Settings: 10 µM unless noted

Compound	growth
N#CSc1c[nH]c2cccc(/C=C/C(=O)/C=C(O)/C=C/c3cccc4[nH]cc(SC#N)c34)c12	-68.2% (active)
COCCn1cc(-c2csc(-c3c[nH]c4ccc(Br)cc34)n2)c2cccnc21	-28.3% (active)
N#CC1CCc2c(c(-c3ccc4nc(N)sc4c3)nc3ccc4[nH]ncc4c23)C1 (centres undefined)	40.2%
NS(=O)(=O)c1ccc(-c2cc(-c3nnc(SCC(=O)Nc4ccc(C(=O)/C=C/c5ccc(Cl)cc5)cc4)n3-c3ccccc3)c3ccccc3n2)cc1	89.9%
O=C(Nc1cc(Cl)ccc1O)c1cccc(Nc2ccnc(C(F)(F)F)c2)c1	30.6%
CC/C(Cc1ccccc1)=C(\c1ccc(OCCCN(C)C)cc1)c1ccc(OC(=O)NCc2ccccc2)cc1	95.5%
Clc1c(Cl)[n+](Cc2ccc3ccccc3c2)cn1Cc1ccc2ccccc2c1	-52.5% (active)
CSC(SC)=C(C#N)c1nc2ccccc2s1	6.27% (active)
O=C(CN1CCCCCC1)Nc1nc2ccc(NCc3ccc(Cl)cc3)cc2s1	84.7%
CCC1S/C(=N\N=C(\C)c2cc3cc(Cl)ccc3o2)N(c2ccccc2)C1=O (centres undefined)	160%
Cc1ccc(C)c(/C=C2\CN(C(=O)OC(C)(C)C)C/C(=C\c3cc(C)ccc3C)C2=O)c1	46.1%
COc1ccc(-c2n[nH]c(=O)c3nc(NC(=S)Nc4ccc(Oc5ccccc5)cc4)sc23)cc1	68.9%
O=C1/C(=C\c2ccccn2)c2ccccc2N1c1c(Cl)cccc1Cl	36.8%
Cc1ncc(C(=O)Nc2ccc(CN3CCN(C)CC3)c(C(F)(F)F)c2)cc1C#Cc1cnc(N)c2ncccc12	26.2%
CNC(=O)c1cc(Oc2ccc3c(c2)sc2nc(-c4ccc(OC)cc4)cn23)ccn1	38.1%
O=C1Nc2c(C(=O)O)cccc2/C1=N/c1n[nH]c(=S)s1	81.1%
COC(=O)c1ccc(NC(=O)Nc2ccc(C(=O)OC)cc2)cc1	51.2%
COc1ccc(/C=C/C(c2cc(OC)c(OC)c(OC)c2)n2ccnc2)cc1O (centres undefined)	24.6%
Cc1nc2sc(C(=O)Nc3cccc(Br)c3C)c(N)c2cc1C(O)c1ccccc1 (centres undefined)	2.97% (active)
C=C1C(=O)O[C@H]2[C@H]1CC/C(COC(=O)/C=C/C(=O)OC/C1=C/CC[C@@]3(C)O[C@H]3[C@H]3OC(=O)C(=C)[C@@H]3CC1)=C\CC[C@@]1(C)O[C@@H]21	-32% (active)

Compound	growth
COc1ccc(-c2ccc(-c3ccc(C(=N)N)nc3)s2)cc1Cl	-47.3% (active)
COc1cc(/C=N/Nc2ccc(Br)cc2)cc(OC)c1OC	39.8%
C#CCOc1cccc(-c2ncnc3cc(NC(=O)C=C)ccc23)c1	10.5%
O=c1ccc(=O)n(-c2nc(-c3ccc([N+](=O)[O-])cc3)cs2)[nH]1	95.8%
CCCCCCCCCCCCCCCCCC1=NC(C)(C)CN1CC(C)O (centres undefined)	25.8%
CC1=C(C(=O)Nc2nc(-c3ccc(Cl)cc3)cs2)[C@H](c2ccc(O)cc2)NC(=O)N1	90.5%
O=C(Cn1nnc2ccccc21)N/N=C/c1c[nH]c2ccccc12	18.1%
Cn1c(=O)c2[nH]c(SCC(=O)Nc3ccc(C(=O)/C=C/c4ccccc4Cl)cc3)nc2n(C)c1=O	94.3%
O=c1nc(-c2ccccc2)c2cc(-c3ccc(C(F)(F)F)nc3)ccc2[nH]1	85.3%
CN(C)S(=O)(=O)Oc1ccc(-c2sc3cc(OS(=O)(=O)N(C)C)ccc3c2C(=O)c2ccc(OCCN3CCCCC3)cc2)cc1	39.6%
O=S(=O)(NCCCNc1nccc(-c2c(-c3cccc(F)c3)nc3occn23)n1)c1ccc(F)cc1	38.7%
Cc1ccc(-c2nc(N3CCNCC3)c3oc(-c4ccc(C)cc4)nc3n2)cc1	76.1%
COc1ccc(Cn2cc3c(c2-c2ccccc2)CCc2cnoc2-3)cc1	12.1%
CC(C)(C)n1cc(-c2ccnc(NCCCNS(=O)(=O)c3ccc(C(F)(F)F)cc3)c2)c(-c2cccc(F)c2)n1	73.7%
O=C(/C=C/c1ccccc1)c1ccc(Nc2nc(Nc3ccc(F)cc3)nc(Nc3ccc(Cl)cc3)n2)cc1	87.6%
COc1ccc2c(c1)/C(=N/c1n[nH]c(=S)s1)C(=O)N2	76.3%
Cc1ccc2nc(NC(=O)CSc3nc(-c4ccccc4)c(C#N)c4nnnn34)sc2c1	89.4%
N=C(N)c1ccc(-c2ccc(-c3cc(Cl)cc(Cl)c3)s2)nc1	34.1%
COc1ccc(Oc2nc(Nc3ccc(N4CCOCC4)cc3)ncc2NC(=O)Nc2cc(OC)cc(OC)c2)cc1	4.69% (active)
CCCCNc1cc(-c2cn[nH]c2-c2cc(C)cc(OC)c2)nc(-c2cccnc2)n1	81.2%
